Molecules are shown by their SMILES. Calls of active or inactive are those of the source.

Assay [1] is described as follows: binders of probe aFSTL3 on microarray, primary screen, stem cell growth factor project, biochemical, small-molecule microarray, fluorescence 635/667 (AID 1064).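 Further: measures binding of the biotinylated anti-FSTL3 antibody to printed compounds.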 The settings on record: higher = more signal.
The nature of assay [2]: binders from COS7 lysate, DM2A8 probe, primary screen, torsin A project, cell lysate, small-molecule microarray, fluorescence 635/667 (AID 1065). The settings on record: higher = more signal, COS7 lysate expressing mutant human TOR1A.
A short description of assay [3]: binders of probe aFGF2 on microarray, primary screen, stem cell growth factor project, biochemical, small-molecule microarray, fluorescence 635/667 (AID 1067).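 Further: measures binding of biotinylated aFGF2 protein to printed compounds on slides; z-score merges feature fluorescence and signal-to-noise across triplicate slides.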 The settings on record: higher = more signal.
Assay [4] can be described thus: binders of probe aFGF10 on microarray, primary screen, stem cell growth factor project, biochemical, small-molecule microarray, fluorescence 635/667 (AID 1071).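 Further: score merges 667 nm spot intensity and signal to noise from triplicate slides.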 The conditions noted are these: higher = more signal.
Assay [5] concerns the target Neurogenic locus notch homolog protein 2 (Homo sapiens) (UniProt Q04721). The assay is described as follows: Notch2 binders on small-molecule microarrays, primary screen, biochemical, small-molecule microarray, 635 nm fluorescence, stem cell growth factors (AID 1073). The conditions noted are these: Notch2 binding, higher = more signal.
Assay [6] has as its target Pro-neuregulin-1, membrane-bound isoform (Homo sapiens) (UniProt Q02297). The assay is described as follows: NRG1 binders on small-molecule microarrays, primary screen, psychiatric disease protein project, biochemical, small-molecule microarray, fluorescence 635/667 (AID 1075).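 Further: score combines 667 nm spot fluorescence with signal to noise.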 The conditions noted are these: NRG1 binding, 635 nm fluorescence, higher = more signal.
In assay [7] the test system is Neuregulin-1 EGF-like domain. Nature of the assay: binders of neuregulin-1 EGF-like domain, primary screen, biochemical, small-molecule microarray, 635 nm fluorescence (AID 1081).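 Further: binding of the protein to compounds printed on small-molecule microarray slides.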 The conditions noted are these: small-molecule microarray binding, higher = more signal.
Assay [8] is described as follows: FRG1 promoter luciferase signal modulators, primary screen, FRG1 inhibition for FSHD, cell-based, C2C12 myotubes, firefly/Renilla luciferase, luminescence (AID 1084). The settings on record: higher = more signal, called active from +8 up or from −8 down.
Assay [9] can be described thus: binders of probe aFST on microarray, primary screen, stem cell growth factor project, biochemical, small-molecule microarray, fluorescence 635/667 (AID 1086).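 Further: score merges 667 nm fluorescence with signal-to-noise of each printed compound spot.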 The conditions noted are these: higher = more signal.
A short description of assay [10]: binders of probe aHhip on microarray, primary screen, stem cell growth factor project, biochemical, small-molecule microarray, fluorescence 635/667 (AID 1087).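 Further: score merges spot fluorescence at 667nm with spot signal to noise ratio.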 The settings on record: higher = more signal.
Assay [11] concerns PRMT1 (protein arginine N-methyltransferase 1). The assay is described as follows: PRMT1 binders on small-molecule microarrays, primary screen, biochemical, small-molecule microarray, 635 nm fluorescence (AID 1088).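 Further: binding of Prmt1 protein to compounds spotted on small-molecule microarray slides.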 The conditions noted are these: small-molecule microarray binding, higher = more signal.
A short description of assay [12]: yeast growth modulation, basal conditions, primary screen, YJM789 clinical isolate, OD600, 24 h (AID 1089).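 Further: growth of clinical yeast isolate S. cerevisiae YJM 789 seeded 1000 cells per well; test concentration not given here.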 The conditions noted are these: S. cerevisiae YJM789 growth, higher = more signal, called active from +8 up or from −8 down.
Assay [13] can be described thus: fission yeast growth modulation, primary screen, strain 972, OD600, 24 h, no modulator (AID 1090).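 Further: basal condition with compound alone and no growth modifier present; test concentration not given here.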 The settings on record: S. pombe 972 growth, higher = more signal, called active from +8 up or from −8 down.
The nature of assay [14]: S. cerevisiae growth modulation with rapamycin, primary screen, strain BY4716, OD600, 96 h (AID 1091). Further: test concentration not given here. The conditions noted are these: higher = more signal, called active from +8 up or from −8 down.
Assay [15] has as its target Torsin-1A-interacting protein 2 (Homo sapiens) (UniProt Q8NFQ8). The assay is described as follows: LULL1 binders on small-molecule microarray, primary screen, cell lysate, human LULL1 lysate, 635/667 nm fluorescence (AID 1092).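 Further: probe is lysate of COS7 cells overexpressing human LULL1; score merges per-feature 667 nm fluorescence with signal-to-noise.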 The settings on record: hLULL1 lysate binding, 635 nm fluorescence, higher = more signal.
Assay [16] in a line: E. coli growth modulation, two-sided OD650, primary screen, E. coli filamentation project, strain DRC41, 24 h (AID 1093).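 Further: MC1000 strain lacking acrAB efflux and sulA so SOS filamentation is blocked; test concentration not given here.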 The settings on record: OD650, 24 h, higher = more signal, called active from +8 up or from −8 down.
Assay [17] can be described thus: small-molecule microarray binders of probe aLefty2, primary screen, biochemical, biotinylated probe, 635/667 nm fluorescence (AID 1094).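 Further: score merges spot fluorescence near 667 nm with spot signal-to-noise ratio.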 The conditions noted are these: higher = more signal.
The subject of assay [18] is Noggin (protein binding on small-molecule microarray). Nature of the assay: Noggin binders on small-molecule microarray, primary screen, biochemical, 635/667 nm fluorescence (AID 1095).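 Further: score merges 667 nm feature fluorescence with signal to noise over triplicate slides.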 The settings on record: 635 nm fluorescence, higher = more signal.
Assay [19] concerns the target Neurogenic locus notch homolog protein 3 (Homo sapiens) (UniProt Q9UM47). The assay is described as follows: NOTCH3 binders on small-molecule microarray, primary screen, biochemical, 635/667 nm fluorescence (AID 1096). The settings on record: NOTCH3 binding, 635 nm fluorescence, higher = more signal.
Assay [20] is described as follows: small-molecule microarray binders of probe aEGFR, primary screen, biochemical, biotinylated probe, 635/667 nm fluorescence (AID 1097).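 Further: probe is a biotinylated anti-EGFR antibody binding compounds printed on slides; score combines fluorescence near 667 nm and signal to noise of each spot.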 The settings on record: higher = more signal.

Neurogenic locus notch homolog protein 3 (Homo sapiens), sequence (Q9UM47 whole entry, looked up): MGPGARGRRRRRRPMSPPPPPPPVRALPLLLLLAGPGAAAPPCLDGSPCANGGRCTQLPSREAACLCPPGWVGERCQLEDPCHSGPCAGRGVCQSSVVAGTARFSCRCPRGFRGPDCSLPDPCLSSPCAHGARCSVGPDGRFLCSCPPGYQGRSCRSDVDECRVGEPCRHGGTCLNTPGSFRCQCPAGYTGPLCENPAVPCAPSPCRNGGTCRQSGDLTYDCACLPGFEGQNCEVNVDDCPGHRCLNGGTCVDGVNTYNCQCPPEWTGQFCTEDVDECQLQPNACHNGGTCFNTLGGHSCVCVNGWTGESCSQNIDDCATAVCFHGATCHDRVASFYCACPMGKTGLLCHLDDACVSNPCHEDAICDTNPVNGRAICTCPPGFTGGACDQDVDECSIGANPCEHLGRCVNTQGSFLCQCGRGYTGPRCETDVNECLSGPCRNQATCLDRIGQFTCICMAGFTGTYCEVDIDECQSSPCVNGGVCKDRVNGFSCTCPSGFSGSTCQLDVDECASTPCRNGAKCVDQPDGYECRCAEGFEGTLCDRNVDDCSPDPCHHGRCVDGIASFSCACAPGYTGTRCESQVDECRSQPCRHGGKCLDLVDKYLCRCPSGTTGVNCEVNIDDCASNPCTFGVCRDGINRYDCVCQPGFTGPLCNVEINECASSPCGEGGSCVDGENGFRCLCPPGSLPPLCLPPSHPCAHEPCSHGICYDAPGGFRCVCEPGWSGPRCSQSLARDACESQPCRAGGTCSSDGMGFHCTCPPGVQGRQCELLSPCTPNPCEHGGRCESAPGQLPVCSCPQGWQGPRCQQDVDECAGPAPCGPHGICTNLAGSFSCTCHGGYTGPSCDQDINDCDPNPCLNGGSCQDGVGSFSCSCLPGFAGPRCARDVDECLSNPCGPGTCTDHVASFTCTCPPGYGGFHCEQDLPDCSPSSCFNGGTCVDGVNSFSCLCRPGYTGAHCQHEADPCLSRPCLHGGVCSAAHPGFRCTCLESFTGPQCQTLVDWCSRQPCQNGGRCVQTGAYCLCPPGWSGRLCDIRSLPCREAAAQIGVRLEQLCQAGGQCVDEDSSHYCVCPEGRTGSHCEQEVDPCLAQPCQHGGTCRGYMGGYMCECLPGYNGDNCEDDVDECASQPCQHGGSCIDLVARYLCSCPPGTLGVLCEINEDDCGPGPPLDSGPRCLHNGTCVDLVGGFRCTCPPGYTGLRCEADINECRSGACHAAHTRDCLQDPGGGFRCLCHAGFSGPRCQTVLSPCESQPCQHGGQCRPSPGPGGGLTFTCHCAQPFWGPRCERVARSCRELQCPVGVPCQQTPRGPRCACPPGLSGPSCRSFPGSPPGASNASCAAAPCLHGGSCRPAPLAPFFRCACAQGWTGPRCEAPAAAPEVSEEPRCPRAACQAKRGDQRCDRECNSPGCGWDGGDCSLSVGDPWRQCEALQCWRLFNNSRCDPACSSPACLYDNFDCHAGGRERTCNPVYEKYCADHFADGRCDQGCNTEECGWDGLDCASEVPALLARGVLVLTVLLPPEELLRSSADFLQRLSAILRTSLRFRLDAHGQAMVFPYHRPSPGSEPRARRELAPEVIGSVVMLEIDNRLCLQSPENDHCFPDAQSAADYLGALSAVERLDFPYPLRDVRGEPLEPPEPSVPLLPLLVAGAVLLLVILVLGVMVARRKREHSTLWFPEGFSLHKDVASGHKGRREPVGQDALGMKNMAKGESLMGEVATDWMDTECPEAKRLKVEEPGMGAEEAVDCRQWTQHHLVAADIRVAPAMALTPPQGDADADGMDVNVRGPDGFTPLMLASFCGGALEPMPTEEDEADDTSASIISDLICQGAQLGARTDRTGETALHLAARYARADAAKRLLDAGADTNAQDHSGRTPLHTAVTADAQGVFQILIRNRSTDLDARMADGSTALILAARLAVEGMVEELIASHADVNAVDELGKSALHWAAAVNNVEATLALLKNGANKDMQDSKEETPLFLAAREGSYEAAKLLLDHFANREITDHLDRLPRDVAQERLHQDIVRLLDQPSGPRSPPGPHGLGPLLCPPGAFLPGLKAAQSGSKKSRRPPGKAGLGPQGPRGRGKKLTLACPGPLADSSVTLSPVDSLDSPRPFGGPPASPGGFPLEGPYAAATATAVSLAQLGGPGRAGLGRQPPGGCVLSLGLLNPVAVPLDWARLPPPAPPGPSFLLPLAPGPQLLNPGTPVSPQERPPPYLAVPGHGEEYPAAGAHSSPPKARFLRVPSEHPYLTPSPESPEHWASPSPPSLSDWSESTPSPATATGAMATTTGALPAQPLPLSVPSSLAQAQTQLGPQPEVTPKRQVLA
Torsin-1A-interacting protein 2 (Homo sapiens), sequence (Q8NFQ8 whole entry, looked up): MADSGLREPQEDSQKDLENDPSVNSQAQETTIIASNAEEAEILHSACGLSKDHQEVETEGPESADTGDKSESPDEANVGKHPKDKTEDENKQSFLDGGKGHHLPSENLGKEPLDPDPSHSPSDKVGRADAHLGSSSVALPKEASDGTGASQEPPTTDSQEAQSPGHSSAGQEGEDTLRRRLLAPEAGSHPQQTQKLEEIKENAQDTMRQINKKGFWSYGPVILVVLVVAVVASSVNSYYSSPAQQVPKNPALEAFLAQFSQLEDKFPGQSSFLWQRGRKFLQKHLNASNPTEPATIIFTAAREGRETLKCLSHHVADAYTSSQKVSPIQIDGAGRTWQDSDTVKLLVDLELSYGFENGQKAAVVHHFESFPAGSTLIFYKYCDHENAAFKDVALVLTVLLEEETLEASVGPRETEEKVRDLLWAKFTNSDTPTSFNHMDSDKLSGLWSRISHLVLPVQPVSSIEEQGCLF
Pro-neuregulin-1, membrane-bound isoform (Homo sapiens), sequence (Q02297 whole entry, looked up, the tested form may be a part, canonical isoform): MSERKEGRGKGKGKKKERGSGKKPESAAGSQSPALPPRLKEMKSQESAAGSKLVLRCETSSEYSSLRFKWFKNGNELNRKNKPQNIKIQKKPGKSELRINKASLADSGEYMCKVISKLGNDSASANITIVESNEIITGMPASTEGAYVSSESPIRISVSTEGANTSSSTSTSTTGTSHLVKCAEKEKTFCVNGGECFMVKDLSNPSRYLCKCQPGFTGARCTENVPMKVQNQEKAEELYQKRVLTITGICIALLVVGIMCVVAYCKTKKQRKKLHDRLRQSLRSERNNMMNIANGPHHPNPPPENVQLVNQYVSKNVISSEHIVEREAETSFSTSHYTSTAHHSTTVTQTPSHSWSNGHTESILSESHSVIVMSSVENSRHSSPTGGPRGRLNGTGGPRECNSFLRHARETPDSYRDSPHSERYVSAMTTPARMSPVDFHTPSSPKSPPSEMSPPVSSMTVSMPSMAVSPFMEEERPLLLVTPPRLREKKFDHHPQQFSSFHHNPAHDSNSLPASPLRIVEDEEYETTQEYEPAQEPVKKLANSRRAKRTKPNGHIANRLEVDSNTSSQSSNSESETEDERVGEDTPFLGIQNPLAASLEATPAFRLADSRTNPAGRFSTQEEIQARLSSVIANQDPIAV

For `COC(=O)[C@H](C)NC(=O)CCC1CC(OC(=O)NCc2ccc3c(c2)OCO3)CC2(CCCC(COC(=O)NCCc3ccc(Cl)cc3)O2)O1` (stereo not given in full), the composite z-score in [1] is -0.592; in [2], -0.406; in assay [3], -0.0812; in assay [4], 0.218; in [5] it was 0.576; in assay [6] it was 0.212. Besides, the composite z-score is 0.562 in assay [7]; 0.17 in [9]; -0.126 in [10]; 0.898 in assay [11]; 0.945 in assay [15]; -0.14 in assay [17]. In addition, the composite z-score in assay [18] is 0.621; in assay [19], 0.67; in assay [20], -0.0675. Besides, the z-score was 0.628 (inactive) in assay [8]; 0.341 (inactive) in assay [12]; 0.744 (inactive) in assay [13]; -0.529 (inactive) in assay [14]; 0.181 (inactive) in assay [16].
On to `CCOC(=O)[C@H](Cc1ccccc1)NC(=O)CCC1CC(OC(=O)NCc2ccc3c(c2)OCO3)CC2(CCCC(COC(=O)NCCOc3ccccc3)O2)O1` (stereo not given in full), for which the composite z-score in assay [1] is -0.288; in [2], 0.474; in assay [3], -0.051; in assay [4], 0.378; in assay [5], 0.896; in assay [6] it was 0.833. For the same compound, the composite z-score is 1.08 in assay [7]; 0.672 in assay [9]; -0.0994 in assay [10]; 1.48 in assay [11]; 1.31 in assay [15]; -0.0446 in [17]. The composite z-score in assay [18] turned out to be 0.484; in assay [19], 1.12; in [20], 0.0436. Besides, the z-score is 1.17 (inactive) in [8]; 0.0339 (inactive) in [12]; 0.486 (inactive) in [13]; 0.576 (inactive) in assay [14]; 0.196 (inactive) in assay [16].
As to `COC(=O)[C@H](C)NC(=O)CCC1CC(OC(=O)NCc2cccc3ccccc23)CC2(CCCC(COC(=O)NCc3cccc(C(F)(F)F)c3)O2)O1` (stereo not given in full), the composite z-score in assay [1] was -0.428; in assay [2], 0.182; in assay [3], -0.0316; in assay [4] it was 0.762; in assay [5], 1.17; in assay [6] it was 1.09. Besides, the composite z-score in [7] was 1.01; in assay [9], 0.657; in assay [10], -0.271; in [11], 1.41; in assay [15] it was 1.78; in [17] it was -0.139. Moreover, the composite z-score was 0.6 in [18], 1.09 in [19] and 0.151 in [20]. The z-score in assay [8] was -0.374 (inactive); in [12], -2.05 (inactive); in [13] it was -0.645 (inactive); in assay [14], 0.523 (inactive); in [16], -1.21 (inactive).
As for `CCOC(=O)[C@H](CC(C)C)NC(=O)CCC1CC(OC(=O)NCc2ccc3c(c2)OCO3)CC2(CCCC(COC(=O)NCCc3ccccc3OC)O2)O1` (stereo not given in full), the composite z-score in assay [1] was -0.693; in assay [2], 0.309; in [3] it was -0.085; in assay [4], 0.554; in [5] it was 1.26; in [6] it was 0.53. Also, the composite z-score in assay [7] is 0.978; in assay [9] it was 0.14; in assay [10], -0.15; in assay [11] it was 1.34; in assay [15], 1.99; in assay [17], -0.136. In addition, the composite z-score in assay [18] is 0.474; in assay [19], 1.11; in assay [20], -0.0177. Also, the z-score in assay [8] was 1.01 (inactive); in assay [12], -0.156 (inactive); in [13] it was 0.249 (inactive); in assay [14], 0.947 (inactive); in [16], -0.133 (inactive).
`COC(=O)[C@@H]1CC[C@H](C)[C@@H](c2ccc(Br)cc2)N1`: the composite z-score was 1.1 in assay [1]; -0.288 in assay [2]; 0.0499 in [3]; 0.169 in assay [4]; -0.208 in assay [5]; 0.153 in assay [6]. Further, the composite z-score in assay [7] was -0.201; in assay [9] it was -0.155; in [10], 0.842; in [11] it was -2.1; in assay [15], 1.24; in assay [17], 0.195. For the same compound, the composite z-score is -0.265 in assay [18], -1.19 in assay [19] and -0.044 in [20]. Also, the z-score in assay [8] is -0.382 (inactive); in assay [12] it was 0.826 (inactive); in assay [13], 0.771 (inactive); in assay [14], 1.08 (inactive); in [16] it was 0.532 (inactive).
